Each structure is given as a SMILES string. About 83,000 compounds went through this panel and 20% of them were active in at least one assay; those are over-represented in the sample as a whole.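 Method: cells in 96-well plates; compound added at one concentration; 48 h incubation; percent growth measured; values under 10 scored active.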 Unmarked numbers belong to inactive results. Calls of active or inactive are those of the source.

The results in this text go back to PubChem BioAssay (NCI).

The assay relates to A549/ATCC NSCLC. Briefly: NCI-60 one-dose screen, 48 h (100 = growth as untreated, 0 = no growth, -100 = all killed). The conditions noted are these: 10 µM unless noted. The method, then: Growth inhibition of the A549/ATCC human Non-Small Cell Lung tumor cell line is measured as a screen for anti-cancer activity. Cells are grown in 96 well plates and exposed to the test compound for 48 hours. Compounds are tested at a single concentration, which is 10^-5 M for most compounds. The reported endpoint is percent growth (GI% or GIPRCNT), where numbers from 0 - 100% represent growth inhibition, and numbers from -100% - 0 represent cell death. For example, a value of 40 represents 60% growth inhibition. A value of 0 means no net growth occurred over the course of the experiment. A value of -40 indicates 40% of cells at the beginning of the experiment died by the end of the experiment. A value of -100 means all cells are dead at the end of the experiment.
NCI-60 Human Tumor Cell Lines Screen was performed using the standard one-dose NCI protocol, which is described in more detail at https://dtp.cancer.gov/discovery_development/nci-60/default.htm.
Compounds with GIPRCNT values below 10 were considered active. Activity score was based on GIPRCNT using the following formula: […]
Score is 0 for GIPRCNT values of 100 or above, 50 for GIPRCNT values of 0, and 100 for GIPRCNT values of -100.
For `O=C(Nc1cccc(-n2cc(-c3ccncc3)c(-c3ccc(Cl)c(O)c3)n2)c1)Nc1cccc(C(F)(F)F)c1`, the growth is 5.74% (active).

`CCOC(=O)c1ccc(NC(=O)N2CC(C)OC(C)C2)cc1` (stereo not given): the growth was 106%.

For the molecule `C=C1C(=O)O[C@H]2[C@H]1CC/C(Cn1cc(CNC(=O)Cc3cn(C(=O)c4ccc(Cl)cc4)c4ccc(OC)cc34)nn1)=C\CC[C@@]1(C)O[C@@H]21`, the growth is 68.4%.

For `Cc1ccc(Nc2nnc(-c3ccc(Cl)cc3)o2)c(C)c1`, the growth was 79.2%.

For `O=c1[nH]c(NCc2ccccc2)nc2nc(Nc3ccc(NC(=S)Nc4ccccc4)cc3)nc(-c3ccc(O)cc3O)c12`, the growth is 41.6%.

As to `COc1ccc(S(=O)(=O)NCCCNc2nccc(-n3ccc4cccnc43)n2)cc1`, the growth is 83%.

As to `Cc1cc(N/N=C/c2nc(-c3ccccc3)oc2C)c2cc(Cl)ccc2n1`, the growth is -76.8% (active).

`CC1CN(c2oc(-c3ccccc3)nc2C#N)CC(C)O1` (stereo not given): the growth is 104%.

As for `COc1ccc(-c2cc3c(OC)c(OC)c(OC)cc3oc2=O)cc1`, the growth is 47.7%.

As to `COc1ccncc1S(=O)(=O)NC(=O)Nc1ccc(Cl)c(Cl)c1`, the growth was 44.5%.

For `C=C1CCC2C(C)(CO)C(O)CCC2(C)C1C/C=C1/C(=O)OCC1Oc1ccccc1C` (stereo not given), the growth is 89.1%.

For `O=C1c2ccccc2-c2ccccc2C1(Cl)Cl`, the growth was -21.2% (active).

Consider `CC(=O)Nc1scc[n+]1Cc1ccccc1`, for which the growth is 104%.

For the molecule `CCOC(=O)CC(=O)OC`, the growth was 101%.

Take `COc1ccc(-n2c(=S)sc3c(Cl)nc(C)nc32)c(OC)c1`: the growth is 91.3%.

For `CCOC(=O)c1c(NS(=O)(=O)c2ccc(C)cc2)sc2c1CCC1(C2)OCCO1`, the growth was 103%.

For `COc1ccc(Nc2[nH]n3c(=O)cc(-c4ccccc4)nc3c2C(=O)Nc2ccc(C)cc2)c(OC)c1`, the growth was 88.7%.

As for `Cc1ccc(CSC(=N)N)cc1C`, the growth was 103%.

For the molecule `COc1cc(NC(N)=NCCC(C)(C)c2ccc(C(F)(F)F)cc2)ncc1C#N`, the growth was 27.2%.

As for `Cc1ccc(C(=O)C2=Cc3cc4ccccc4n3Cc3cnnn32)cc1`, the growth is 99.2%.

Consider `COc1cc2c(=O)n(C3CCCCCC3)c3c4cc[nH]c4ncc3c2cc1OC`, for which the growth is 79.7%.

On to `CCN(CC)CCOc1ccc(/C(=C(/C)c2ccccc2)c2ccc(OC(C)=O)cc2)cc1`, for which the growth was 117%.

In the case of `CC(C)(C)OC(=O)NCCc1ccc(N=C=S)cc1`, the growth was 77.4%.

Regarding `Fc1ccc(-c2nc(-c3nc4ncccc4[nH]3)cc3c2[nH]c2ccccc23)cc1F`, the growth is 59%.

On to `CC(C)C1=CC2=C(C=O)C[C@@H]3[C@](C)(CCC[C@@]3(C)C(=O)OCC#CCN3CCCC3)[C@H]2CC1`, for which the growth is 67.4%.

In the case of `C=C(C)[C@@H]1C[C@@H]2Cc3cc(Cl)ccc3N1O2`, the growth is 95.4%.

In the case of `C=CCSc1n[nH]c(-c2cccs2)n1`, the growth is 98.8%.

For `Nc1cc2c([nH]c[n+]2CC#CCCl)c(SCC#CCCl)n1`, the growth was -7.51% (active).

`O=C1/C(=C/c2ccccc2)Oc2ccc(O)c(I)c21`: the growth is 103%.

With `COc1ccc(C2=CC(c3cc(OC)c(OC)c(OC)c3)NC(=O)N2)cc1OC` (stereo not given), the growth is 19%.

As for `O=C(Nc1cccc(-n2cc(-c3ccncc3)c(-c3ccc(Cl)c(O)c3)n2)c1)c1ccc(N2CCOCC2)c(C(F)(F)F)c1`, the growth was 31.4%.

Regarding `O=[N+]([O-])c1ccc(OCCCOc2ccccc2)cc1`, the growth is 92.4%.

On to `O=c1cc(Cc2ccc([N+](=O)[O-])cc2)[nH]c(=O)[nH]1`, for which the growth is 106%.

For the molecule `Nc1nc(Nc2cc(Cl)cc(Cl)c2)nn1S(=O)(=O)c1ccc2ccccc2c1`, the growth was 42.7%.

Turning to `COc1ccc(-c2cnoc2-c2ccc(OC)cc2O)cc1`, the growth is 40.9%.

Consider `N=C(N)c1ccc(-c2cc(Cl)cc(Cl)c2)cn1`, for which the growth was 93.9%.

In the case of `COc1cccc(/C=C2\Oc3cc(OCCCN4CCCC4)ccc3C2=O)c1OC`, the growth is 97.2%.

Regarding `CN(CCCCN(C[C@H]1Cc2ncccc2CN1)[C@H]1CCCc2cccnc21)C1CCC(F)(F)CC1`, the growth is 84%.

Regarding `COc1cc(-c2nn(-c3cccc(NC(=O)Nc4cccc(C(F)(F)F)c4)c3)cc2-c2ccncc2)ccc1Cl`, the growth is -14% (active).

Turning to `Clc1cc2c(nn1)Nc1ccccc1S2`, the growth is 91.7%.
